Experimental data from publication PMC5540273 (PLoS ONE, 2017).

Assays:
Conditions in all cases: concentration: 1 μM, replicates: in singlicate; n = 1
[1] = system: JAK1(JH2domain-pseudokinase)
[2] = system: JAK2(JH1domain-catalytic)
[3] = system: JAK3(JH1domain-catalytic)
JNK1 = system: T1, JNK1
T1 construct: gene MAPK8

JNK2 = system: T2, JNK2
T2 construct: gene MAPK9

JNK3 = system: T3, JNK3
T3 construct: gene MAPK10

KIT-autoinhibited = system: KIT-autoinhibited
KIT = system: KIT
LATS1 = system: LATS1
LATS2 = system: LATS2
LCK = system: LCK
LIMK1 = system: LIMK1
LIMK2 = system: LIMK2
LKB1 = system: T4, LKB1
T4 construct: gene STK11

LOK = system: T5, LOK
T5 construct: gene STK10

LRRK2 = system: LRRK2
LTK = system: LTK
LYN = system: LYN
LZK = system: T6, LZK
T6 construct: gene MAP3K13

MAK = system: MAK
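Also: KINOMEscan kinase panel screen.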

Compound | %Inh [1] [%] | %Inh [2] [%] | %Inh [3] [%] | %Inh (JNK1) [%] | %Inh (JNK2) [%] | %Inh (JNK3) [%] | %Inh (KIT-autoinhibited) [%] | %Inh (KIT) [%] | %Inh (LATS1) [%] | %Inh (LATS2) [%] | %Inh (LCK) [%] | %Inh (LIMK1) [%] | %Inh (LIMK2) [%] | %Inh (LKB1) [%] | %Inh (LOK) [%] | %Inh (LRRK2) [%] | %Inh (LTK) [%] | %Inh (LYN) [%] | %Inh (LZK) [%] | %Inh (MAK) [%]
Nc1ncnc2c1nc(-c1ccccc1)n2-c1ccccc1 [SKF-97293] | 6 | 62 | 7 | 11 | 17 | 0 | 11 | 0 | 35 | 0 | 6 | 0 | 2 | 60 | 21 | 58 | 9 | 8 | 4 | 27
COC(=O)Nc1nc2ccc(Oc3ccc(NC(=O)Nc4cc(C(F)(F)F)ccc4F)cc3)cc2n1C.Cl [GW692089] | 0 | 22 | 0 | 2 | 37 | 0 | 5 | 100 | 0 | 0 | 65 | 0 | 0 | 53 | 99.2 | 1 | 33 | 28 | 49 | 0
Cn1cc(-c2[nH]c3cc(NC(=O)[C@H](N)C4CCCCC4)cc4c3c2C=NNC4=O)cn1 | 100 | 98.7 | 99.5 | 0 | 0 | 0 | 28 | 99.9 | 90.4 | 100 | 90.7 | 90.6 | 96.6 | 94.3 | 17 | 56 | 0 | 76 | 0 | 0
c1ccc(-c2cnc3nccnn23)cc1 [AH20685] | 0 | 0 | 0 | 54 | 20 | 4 | 0 | 5 | 0 | 0 | 11 | 19 | 0 | 0 | 0 | 5 | 0 | 64 | 0 | 33
COc1ccc(Nc2nccc(NCCNC(=O)c3cc4ccccc4s3)n2)cc1 [GSK1379896] | 0 | 23 | 0 | 6 | 27 | 6 | 0 | 5 | 0 | 0 | 19 | 0 | 0 | 1 | 0 | 0 | 0 | 0 | 0 | 27
COc1cccc(-c2ccc3c(NC(=O)C4CC4)n[nH]c3n2)c1 [SB-710903] | 0 | 17 | 0 | 29 | 14 | 5 | 0 | 15 | 9 | 10 | 23 | 14 | 55 | 0 | 0 | 0 | 0 | 1 | 47 | 24
FC(F)(F)c1ccc(/C=C/c2cncnc2Nc2ccc3[nH]c(Cc4ccccc4)nc3c2)cc1 [GW709199] | 2 | 65 | 0 | 0 | 0 | 0 | 0 | 0 | 19 | 0 | 9 | 0 | 0 | 0 | 13 | 0 | 0 | 1 | 0 | 18
C[C@@H]1CC[C@@H](C(=O)Nc2ccccc2)CN1c1cc(-c2ccc3c(N)n[nH]c3c2)nc(N)n1 [GSK2286062] | 2 | 0 | 0 | 0 | 13 | 1 | 0 | 18 | 0 | 2 | 2 | 0 | 3 | 20 | 0 | 0 | 0 | 0 | 0 | 22
Cc1occc1-c1ncc(OC[C@@H](N)Cc2c[nH]c3ccccc23)cc1-c1ccc2[nH]nc(C)c2c1.O=C(O)C(F)(F)F [GSK682037] | 0 | 5 | 0 | 24 | 55 | 12 | 0 | 21 | 93.9 | 94.8 | 98.2 | 0 | 0 | 0 | 85 | 23 | 42 | 39 | 0 | 3
COc1cc2c(cc1OCCN1CCNCC1)ncc1c3ccc(C#N)cc3[nH]c21 | 45 | 64 | 85 | 13 | 0 | 0 | 55 | 70 | 0 | 42 | 45 | 0 | 0 | 15 | 42 | 99.3 | 0 | 0 | 100 | 2
c1ccc(-c2n[nH]cc2Nc2ccnc3ccccc23)nc1 [GW694077] | 33 | 94.2 | 88 | 92.6 | 60 | 90 | 0 | 33 | 0 | 0 | 0 | 0 | 13 | 94 | 0 | 78 | 0 | 0 | 0 | 0
CN(C)Cc1ccc(-c2ccc3c(Nc4ccc(Oc5ccccn5)cc4)ccnc3c2)o1 [GW567148] | 0 | 18 | 0 | 19 | 4 | 0 | 0 | 92.8 | 0 | 0 | 92.9 | 0 | 0 | 0 | 52 | 48 | 0 | 17 | 27 | 13
COc1cccc(C2=C(Nc3ccc(Cl)c(C(=O)O)c3)C(=O)NC2=O)c1 [SB-390769] | 0 | 100 | 81 | 52 | 64 | 45 | 0 | 6 | 18 | 100 | 15 | 13 | 0 | 0 | 0 | 0 | 0 | 8 | 30 | 100
Clc1ccc(-c2nn3ncccc3c2-c2ccnc(Nc3ccc4c(c3)OCCO4)n2)cc1 [GW829116] | 17 | 2 | 0 | 99.2 | 99.9 | 100 | 36 | 99.9 | 0 | 0 | 83 | 0 | 0 | 0 | 71 | 0 | 19 | 27 | 0 | 0
CNC(=O)c1ccccc1Nc1nc(Nc2ccc(N3CCOCC3)cc2)ncc1Cl.Cl [GSK1576028] | 99.9 | 99 | 100 | 100 | 100 | 100 | 10 | 92.4 | 32 | 92.1 | 99.6 | 46 | 30 | 51 | 96.4 | 92.7 | 100 | 92.6 | 89 | 11
CCc1ccc(-c2ccc3c(c2)-c2c(cnn2C)S(=O)(=O)N3C)cc1 | 5 | 2 | 5 | 0 | 0 | 0 | 0 | 2 | 0 | 0 | 0 | 0 | 0 | 29 | 16 | 1 | 3 | 0 | 14 | 14
Cc1ccc(C(=O)N2CC[C@@H](O)C2)cc1-n1c(C)cc(OCc2ccc(F)cc2F)c(Br)c1=O | 48 | 0 | 1 | 14 | 0 | 0 | 0 | 87 | 0 | 0 | 99.4 | 0 | 0 | 36 | 0 | 0 | 0 | 74 | 0 | 0
Cc1ccc(C(=O)Nc2ccc(Nc3ccnc4cc(-c5nccs5)ccc34)cc2O)cc1.Cl [GW494702] | 0 | 25 | 0 | 18 | 3 | 9 | 0 | 73 | 0 | 0 | 86 | 26 | 0 | 0 | 68 | 0 | 1 | 65 | 21 | 46
COCCOCCOc1cc2ncc3c4ccc(C#N)cc4[nH]c3c2cc1OC | 68 | 11 | 84 | 5 | 0 | 0 | 61 | 73 | 2 | 10 | 35 | 16 | 1 | 15 | 73 | 95.4 | 34 | 31 | 1 | 0
